Measurements taken from PubChem BioAssay (NCATS).
Records with an inconclusive call do not appear. Activity calls are given as the source filed them. Calls follow the shape of the dose curve; as a rule, active = well fitted inhibition curve with a large enough effect; inconclusive = small, poorly fitted or top-dose-only effect; inactive = flat fitted curve, though single readings scatter.

Tests used:
Assay in all cases: qHTS profiling for inhibitors of Plasmodium falciparum proliferation (AID 504749); also: nearly all actives have a fitted effect of over 60% in size
Settings in all cases: P. falciparum in erythrocytes, SYBR Green DNA, 72 h; series mostly up to 28.7 µM
AA1029 = test system: AA1029
Method in brief: (§1)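 Infected RBCs, 0.3% parasitemia/2.5% Hct final; cpd 72 h, 37 C, 5% CO2; lysis buffer with saponin/triton/SYBR Green I, o/n RT dark; FI 485/535; norm. to artemisinin (0.29 uM) and DMSO.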

ATS95 = test system: ATS95
Method in brief: as §1

C2A = test system: C2A
Method in brief: as §1

CP211 = test system: CP211
Method in brief: as §1

CP215 = test system: CP215
Method in brief: as §1

CP217 = test system: CP217
Method in brief: as §1

CP250 = test system: CP250
Method in brief: as §1

CP252 = test system: CP252
Method in brief: as §1

CP256 = test system: CP256
Method in brief: as §1

CP269 = test system: CP269
Method in brief: as §1

CP325 = test system: CP325
Method in brief: as §1

CP329 = test system: CP329
Method in brief: as §1

DIV14 = test system: DIV14
Method in brief: as §1

DIV17 = test system: DIV17
Method in brief: as §1

FAB9 = test system: FAB9
Method in brief: as §1

N140 = test system: N140
Method in brief: as §1

P93_24 = test system: P93_24
Method in brief: as §1

PAD = test system: PAD
Method in brief: as §1

PC15 = test system: PC15
Method in brief: as §1

SC27B = test system: SC27B
Method in brief: as §1

Measured: Potency

Oc1ccc(/C=C\c2cc(O)cc(O)c2)cc1
inactive: all assays above
